Measured values as given in PubChem BioAssay (NCI).
The panel holds about 79,000 compounds, 15% with a hit somewhere; the sample as a whole holds those more often. Unmarked numbers belong to inactive results. Active and inactive are the calls of the source. Rule as the data show it: active = growth inhibition above about 70%; inactive = the rest. Where a SMILES comes first, the peptide text is derived from it. The star is where a group is joined. Boc = CC(C)(C)OC(=O)*

Legend:
[1] = NCI Yeast Anticancer Drug Screen. Data for the rad50 strain (AID 155);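 also: 0% = growth of vehicle-only cultures of the same strain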; conditions: S. cerevisiae rad50 strain growth inhibition; at 50.0 µM; stronger effect = higher value
Outline: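 Relative growth inhibition (compound vs vehicle) was measured in yeast with a defined repair-gene alteration.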

[2] = NCI Yeast Anticancer Drug Screen. Data for the mec2-1 strain (AID 157); conditions: S. cerevisiae mec2-1 strain, at 50.0 µM, stronger effect = higher value
Outline: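 Vehicle-treated cultures served as reference for growth inhibition of compound-exposed mec2-1 yeast.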

[3] = NCI Yeast Anticancer Drug Screen. Data for the sgs1 mgt1 strain (AID 161);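 also: 0% = growth of cultures given vehicle only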; conditions: S. cerevisiae sgs1 mgt1 strain, at 50.0 µM, stronger effect = higher value
Outline: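 Mutant yeast exposed to compound; growth scored against vehicle-only wells.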

[4] = NCI Yeast Anticancer Drug Screen. Data for the cln2 rad14 strain (AID 165);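 also: 0% = growth equal to vehicle treated cultures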; conditions: S. cerevisiae cln2 rad14 strain, at 50.0 µM, stronger effect = higher value
Outline: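 Each compound was tested on cln2 rad14 yeast. Inhibition of growth was calculated against vehicle-exposed controls.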

[5] = NCI Yeast Anticancer Drug Screen. Data for the bub3 strain (AID 167); conditions: S. cerevisiae bub3 mutant strain, at 50.0 µM, stronger effect = higher value
Outline: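 Screening used yeast with an engineered genetic alteration affecting cell cycle control. Compound-exposed cultures were compared with vehicle cultures, and reduced growth was taken as inhibition.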

[6] = NCI Yeast Anticancer Drug Screen. Data for the mlh1 rad18 strain (AID 175); conditions: S. cerevisiae mlh1 rad18 strain growth inhibition; at 50.0 µM; stronger effect = higher value
Outline: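 Vehicle-treated cultures served as the reference for growth inhibition in a yeast strain carrying DNA damage repair alterations exposed to each compound.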

Compound	growth inhibition [1]	growth inhibition [2]	growth inhibition [3]	growth inhibition [4] [%]	growth inhibition [5] [%]	growth inhibition [6]
CCCCn1c(-c2ccccc2)cs/c1=N\N=C1C=C(C(C)(C)C)C(=O)C(C(C)(C)C)=C1	12.2%	-13.9%	0.05%	-35.2	-16.9	16.9%
CC(NC(=O)C(NC(=O)OC(C)(C)C)C(C)C)C(=O)N1CCCC1C(=O)O (stereo not drawn) (Boc-Val-Ala-Pro-OH; configuration not given here)	-38.4%	-52.5%	-41%	-28.7	-20.6	-38.4%
COc1cc2c(cc1OC)C(C(CBr)CBr)N(C1CCCC1)CC2 (configuration not stated)	-8.2%	-15.3%	13.6%	-19.9	-12.4	11.6%
COc1ccc2[nH]c(=O)cc(C)c2c1	-5.35%	-4.1%	-1.6%	-37.7	18.9	-85.3%
COc1c(F)c(F)c(/C(O)=C\c2nc3ccccc3[nH]c2=O)c(F)c1F	-19.6%	-22.9%	-17.4%	13.6	-2.05	-11.3%
ON=C1CCN(c2ccccc2)CC1	10.3%	-30.5%	-10.4%	-44.1	1.6	-18.4%
CC/C=N/Nc1ccc([N+](=O)[O-])cc1[N+](=O)[O-]	15.6%	-9.1%	4.6%	3.3	1.6	22.6%
Cc1ccc(C(=O)CCC(=O)OCC(=O)c2ccc(-c3ccccc3)cc2)cc1	-7.95%	11.3%	-1%	14.8	-6	-20.1%
Cn1c(=O)c2c(nc(N)n2C)n(C)c1=O	-16.8%	-8.35%	5.8%	-30.2	-33.6	-20.4%
COc1cccc(/C(C#N)=C\O)c1	-17.2%	-36.9%	-29.9%	3.2	-42.9	-8.8%
O=C(NCC1(O)CCCCC1)c1ccccc1	3.65%	-14.2%	-5.55%	-8.35	3.8	1.3%
O=S(=O)(O/C(=C(\OS(=O)(=O)C(F)(F)F)c1ccccc1)c1ccccc1)C(F)(F)F	6.9%	-20.2%	-21.1%	-4.8	-2.65	10%
Cc1cccc(C)c1NC(=O)C(=O)C(C#N)c1ccccc1Cl (configuration not stated)	-13.2%	-47.7%	-10.8%	-1.1	4.85	-11.5%
COc1ccc(Br)c(C=O)c1NC(C)=O	22.7%	11.4%	38.1%	-1.3	-8.25	-4.1%
C=C(Nc1ccc([N+](=O)[O-])cc1[N+](=O)[O-])c1c/c(=N\NC(N)=S)c2ccccc2o1	25.1%	-16%	-3.85%	15.6	16.4	6.45%
CC(=O)O[C@H]1CC[C@@]2(C)[C@@H](CC[C@@H]3[C@@H]2CC(=O)[C@@]2(C)[C@H]3C[C@@H]3CC(C)=CC(=O)[C@@H]32)C1	48.2%	-7.55%	28.6%	-20.6	-34.9	28%
COc1c(O)c2c(=O)cc3c4c5c(cc(=O)c6c(O)c(OC)c(CC(C)O)c(c(c1CC(C)O)c24)c65)OCO3 (configuration not stated)	74.5% (active)	97.8% (active)	76.3% (active)	37.5	5.55	70.5% (active)
CC(CC#N)=C(c1ccccc1)c1ccccc1	17.4%	18.9%	14%	16	-12.8	-5.05%
Clc1ccc(N=Cc2ccccc2Cl)cc1	34.8%	16.1%	25.2%	-13.7	42	19.7%

Compound	growth inhibition [1]	growth inhibition [2]	growth inhibition [3]	growth inhibition [4] [%]	growth inhibition [5] [%]	growth inhibition [6]
CCN(CC)CN1C(=O)C2C3C=CC(C2C1=O)C1C2C(=O)N(CN(CC)CC)C(=O)C2C31 (configuration not stated)	2.8%	-25.6%	-27.6%	-9.15	-47.5	-45.9%
CC1=CC(=O)[C@@H]2C[C@H]1C2(C)C	15.3%	12.8%	-33.9%	-2.9	-2.1	22.2%
Cc1ccc(/C=C/C(=N/Nc2ccccc2)C(C)CN(C)C)cc1 (configuration not stated)	-3.2%	-10.1%	-3.25%	-15.3	-1.35	-5%
C(=C\c1ccccc1)/Cn1nc(-c2ccccc2)nc1-c1cnccn1	-33.1%	-24%	-47%	10.2	-39.4	-29.1%
CN(C)Cc1cc(N=Nc2ccccc2)ccc1O	-23.4%	-12.2%	-12.4%	9.4	4.9	-19.4%
C=C1CC[N+]2(CCCCCC)CCCC12 (configuration not stated)	2.5%	27.4%	11.3%	-1.4	25.4	21.6%
CCc1cc2c(cc1/C(C)=N/N=C(\C)c1cc3c(cc1CC)C(C)(C)CCC3(C)C)C(C)(C)CCC2(C)C	-27.1%	-1.8%	-9.3%	-30.6	9.95	-15.5%
CC(C)c1ccccc1NC(=O)C(=O)Cc1nc2ccccc2s1	23.2%	7.2%	19.7%	-36.1	38.3	51.4%
N#CCCN(CCC#N)Cc1ccc2c(O)c(CN(CCC#N)CCC#N)ccc2c1O	23.8%	7.35%	3.35%	-1.65	-0.15	3.65%
C=C(Br)c1ccc2c(c1)OCO2	30%	15.7%	20.9%	8	4.05	-8.55%
COc1ccc(-c2cc(C)cc(O)c2)c(OC)c1OC	7.5%	6.2%	21.4%	-8.2	-9.3	-11.3%
O=c1c(Cl)c(-c2cccc3ccccc23)oc2ccccc12	-14.3%	1.8%	4.2%	-40.6	9.2	-15.4%
O=C(Nc1cccc2c1C(=O)c1c(NC(=O)c3ccccc3)ccc(Nc3cccc4c3C(=O)c3ccccc3C4=O)c1C2=O)c1ccccc1	8.05%	-2.65%	0.9%	10	9.05	3.45%
Cc1ccccc1OCC1COCN(Cc2ccccc2)CO1 (configuration not stated)	18.8%	21.2%	28.1%	20.6	6.95	32.9%
CC1CCC(=O)C(C(=O)CC2CC(=O)NC(=O)C2)C1 (configuration not stated)	31.6%	1.45%	19.7%	-30.3	2.3	4.55%
CC(=O)NNc1nc(C)c(C(=O)NNC(=O)C(=O)Nc2ccc(C)c(C)c2)s1	8.7%	-1.2%	-6.05%	4.8	20.9	-1.45%
COc1ccc(Cc2ccccc2C(=O)c2ccc(OC)cc2)cc1	-14.7%	-13.8%	0.05%	-4.65	4.6	-14.8%
CCC(=O)NC(Nc1cccc(F)c1)(C(F)(F)F)C(F)(F)F	-28.5%	-36.6%	-20.7%	13.3	-20.9	-66.8%
